Experimental findings from PubChem BioAssay (NCI) are described below.

Test systems include SN12C renal; UO-31 renal; TK-10 renal; ACHN renal; CAKI-1 renal; A498 renal; CCRF-CEM leukemia; MOLT-4 leukemia; SR leukemia.
Test in all cases: NCI-60 one-dose screen, 48 h (100 = growth as untreated, 0 = no growth, -100 = all killed)
What all share (details): 10 µM

Structures are written as SMILES. About 83,000 compounds went through this panel and 20% of them were active in at least one assay; those are over-represented in the sample as a whole.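 Note: values are percent growth. 100 is the growth of untreated cells, values between 100 and 0 indicate rising inhibition; between -100 and 0 indicates cell death.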 Values without a mark were called inactive. Active and inactive are the calls of the source. How the source made its calls: active means growth percent below 10; inactive means the rest.

`O=C(C[P+](c1ccccc1)(c1ccccc1)c1ccccc1)C[P+](c1ccccc1)(c1ccccc1)c1ccccc1`: the growth in the assay on SN12C renal is -45.9% (active); with UO-31 renal it was -98.2% (active); with TK-10 renal, -94.1% (active); with ACHN renal, -99.4% (active); with CAKI-1 renal, -96.1% (active); in the assay with A498 renal it was -93.8% (active). Further, the results for the growth in the assay on CCRF-CEM leukemia, with MOLT-4 leukemia and in the assay with SR leukemia were -24% (active), -28.9% (active) and -19.6% (active), respectively.

For the compound `O=C(O)CC(Cl)C(Cl)CC(=O)O` (configuration not stated), the growth was 102% in the assay with SN12C renal; 81.1% in the assay on UO-31 renal; 95.7% with TK-10 renal; 103% in the assay on ACHN renal; 91.6% in the assay with CAKI-1 renal; 105% with A498 renal. The growth in the assay on CCRF-CEM leukemia was 89.9%; in the assay with MOLT-4 leukemia it was 97.1%; in the assay with SR leukemia, 0.349% (active).

As to `C#Cc1ccc(-n2c(/C=C/c3ccc4ccccc4c3)nc3ncccc3c2=O)cc1`, the growth in the assay with SN12C renal was 28.9%; in the assay with UO-31 renal it was 13.7%; in the assay with TK-10 renal, 21.4%; in the assay on ACHN renal, 23.1%; in the assay with CAKI-1 renal, 13%; in the assay on A498 renal, -2.88% (active). Further, the growth with CCRF-CEM leukemia was 2.66% (active); in the assay with MOLT-4 leukemia, 4.88% (active); in the assay with SR leukemia, 4.43% (active).

Turning to `O=C(Nc1cccc(-n2cc(-c3ccncc3)c(-c3cc(O)cc(Cl)c3)n2)c1)Nc1ccc(Cl)c(C(F)(F)F)c1`, the growth in the assay with SN12C renal is 34.6%; with UO-31 renal, 18.5%; with TK-10 renal, 25.9%; in the assay on ACHN renal it was 21.3%; in the assay with CAKI-1 renal, 29.1%; in the assay with A498 renal, 21.5%. Also, the results for the growth in the assay on CCRF-CEM leukemia, with MOLT-4 leukemia and in the assay with SR leukemia were 9.31% (active), -18% (active) and -30.6% (active), respectively.

Regarding `COc1ccc(-c2nn(-c3cccc(NC(=O)Nc4cccc(C(F)(F)F)c4)c3)cc2-c2ccncc2)cc1Cl`, the growth in the assay on SN12C renal is 19.7%; in the assay on UO-31 renal it was -4.03% (active); in the assay on TK-10 renal, 11.8%; in the assay on ACHN renal, 17.5%; in the assay with CAKI-1 renal, 1.63% (active); in the assay on A498 renal, 0.293% (active). Further, the growth with CCRF-CEM leukemia was 2.2% (active); with MOLT-4 leukemia, 2.54% (active); in the assay on SR leukemia, 4.34% (active).

In the case of `Cc1nc2c(c(=O)[nH]1)OCN(Cc1ccccc1)C2`, the growth in the assay with SN12C renal is 104%; with UO-31 renal it was 79.3%; in the assay with TK-10 renal it was 119%; with ACHN renal, 104%; in the assay with CAKI-1 renal it was 103%; in the assay on A498 renal it was 75.5%. The growth in the assay with CCRF-CEM leukemia is 90.5%; in the assay with MOLT-4 leukemia, 95.9%; with SR leukemia, 93.6%.

Take `COc1ccc2c(c1OC)O/C(=C\c1ncc([N+](=O)[O-])n1C)C2=O`: the growth is 11.8% in the assay with SN12C renal; -42.8% (active) in the assay on UO-31 renal; 14.7% in the assay on TK-10 renal; -2.65% (active) in the assay with ACHN renal; -27.5% (active) with CAKI-1 renal; 68.8% in the assay on A498 renal. Further, the growth in the assay on CCRF-CEM leukemia was 4.93% (active); in the assay with MOLT-4 leukemia it was 1.01% (active); with SR leukemia, 6.02% (active).

On to `CC(=O)C1CCC2C3CC(F)C4=CC(=O)CCC4(C)C3C(O)CC12C` (configuration not stated), for which the growth was 92% in the assay with SN12C renal; 75.8% in the assay on UO-31 renal; 122% with TK-10 renal; 99.7% with ACHN renal; 96.1% in the assay with CAKI-1 renal; 116% with A498 renal. Moreover, the growth in the assay on CCRF-CEM leukemia is 93.6%; with MOLT-4 leukemia, 85.8%; with SR leukemia, 92.9%.

On to `CCOC(=O)N1C/C(=C/c2ccc(Cl)cc2)C(=O)/C(=C/c2ccc(Cl)cc2)C1`, for which the growth with SN12C renal was 72.2%; in the assay with UO-31 renal it was 45.2%; with TK-10 renal, 99.5%; with ACHN renal, 74.7%; in the assay on CAKI-1 renal, 65.5%; in the assay on A498 renal, 79.7%. Also, the growth was 26% with CCRF-CEM leukemia, 21.5% in the assay with MOLT-4 leukemia and -5.62% (active) in the assay on SR leukemia.

For the compound `COc1ccc(S(=O)(=O)NCCCNc2nccc(-c3c(-c4ccc(F)cc4)nc4sccn34)n2)cc1`, the growth with SN12C renal is 59.5%; in the assay with UO-31 renal, 22.1%; in the assay with TK-10 renal it was 60.5%; in the assay on ACHN renal, 36.5%; in the assay with CAKI-1 renal it was 39.4%; with A498 renal, 58.5%. Besides, the growth was 37.6% in the assay with CCRF-CEM leukemia, 34.4% with MOLT-4 leukemia and 28.3% in the assay on SR leukemia.

With `COc1ccc(Nc2ncnc3c2c(SC)nn3-c2ccccc2)cc1`, the growth in the assay with SN12C renal is 83.8%; in the assay on UO-31 renal, 77.2%; in the assay on TK-10 renal, 117%; in the assay with ACHN renal, 100%; in the assay with CAKI-1 renal, 82.7%; in the assay on A498 renal, 118%. The growth is 98.5% with CCRF-CEM leukemia, 88.1% in the assay with MOLT-4 leukemia and 84.2% with SR leukemia.

Consider `Cc1ccc(C(=O)N2C/C(=C/c3ccc(F)cc3)C(=O)/C(=C/c3ccc(F)cc3)C2)cc1`, for which the growth is 92.4% in the assay with SN12C renal; 64.3% in the assay on UO-31 renal; 102% with TK-10 renal; 103% in the assay on ACHN renal; 81.3% in the assay on CAKI-1 renal; 93.5% in the assay on A498 renal. For the same compound, the growth is 63.1% in the assay with CCRF-CEM leukemia, 71.6% in the assay on MOLT-4 leukemia and 20.4% in the assay on SR leukemia.

Regarding `C#Cc1ccc(-n2c(/C=C/c3ccc4ccccc4n3)nc3ncccc3c2=O)cc1`, the growth in the assay on SN12C renal was -15% (active); with UO-31 renal, -91.7% (active); with TK-10 renal, -44.4% (active); in the assay on ACHN renal, 2.7% (active); in the assay with CAKI-1 renal, -20.5% (active); in the assay with A498 renal it was -69.1% (active). Moreover, the growth in the assay on CCRF-CEM leukemia was -15.1% (active); in the assay on MOLT-4 leukemia, -7.6% (active); in the assay with SR leukemia, -17.9% (active).
